Results filed as inconclusive are left out. Activity calls are given as the source filed them. Calls follow the shape of the dose curve; as a rule, active = well fitted curve in the direction sought with a large enough effect; inconclusive = small, poorly fitted or top-dose-only effect, or another doubt; inactive = no such curve, though single readings can be large; an effect the other way counts as inactive or inconclusive.
Key:
[1] = Quantitative High-Throughput drug screen in 47 multiple myeloma cell lines against the NCATS MIPE library collection: INA6_PLB cell viability assay (AID 1918965; also: nearly all actives have a fitted effect of over 55% in size)
Procedure, shortened: (§1)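 Steps: seed 500 cells per well; pin-transfer MIPE 4.0 library; incubate 48 h at 37C, 5% CO2, humidified; add CellTiter-Glo, 5 min room temperature; read luminescence.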

[2] = Quantitative High-Throughput drug screen in 47 multiple myeloma cell lines against the NCATS MIPE library collection: JJN3_DSMZ cell viability assay (AID 1918966; also: nearly all actives have a fitted effect of over 50% in size)
Procedure, shortened: (§2)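 qHTS of the MIPE 4.0 collection: 500 myeloma cells/well, 48 h drug exposure at 37C in 5% CO2, then CellTiter-Glo for 5 min at room temperature before luminescence reading.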

[3] = Quantitative High-Throughput drug screen in 47 multiple myeloma cell lines against the NCATS MIPE library collection: Karpas25_ECACC cell viability assay (AID 1918968; also: nearly all actives have a fitted effect of over 35% in size)
Procedure, shortened: as §2

[4] = Quantitative High-Throughput drug screen in 47 multiple myeloma cell lines against the NCATS MIPE library collection: KMS12BM_JCRB cell viability assay (AID 1918971); also: nearly all actives have a fitted effect of over 35% in size
Procedure, shortened: (§3)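 Inhibition of cell viability is measured here. Each line was plated at 500 cells per well, treated with MIPE 4.0 drugs, kept 48 hours at 37C, then assayed for ATP content by CellTiter-Glo luminescence.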

[5] = Quantitative High-Throughput drug screen in 47 multiple myeloma cell lines against the NCATS MIPE library collection: KMS21BM_JCRB cell viability assay (AID 1918974); settings: ATP luminescence, 48 h; viability: at 45.8 µM (top of the series)
Procedure, shortened: as §2

[6] = Quantitative High-Throughput drug screen in 47 multiple myeloma cell lines against the NCATS MIPE library collection: KMS26_JCRB cell viability assay (AID 1918975); also: nearly all actives have a fitted effect of over 45% in size
Procedure, shortened: as §3

[7] = Quantitative High-Throughput drug screen in 47 multiple myeloma cell lines against the NCATS MIPE library collection: NCIH929_DSMZ cell viability assay (AID 1918978); also: nearly all actives have a fitted effect of over 35% in size
Procedure, shortened: (§4)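 Inhibition of viability over 48 h was scored by ATP content (CellTiter-Glo) in 500-cell wells. Zero and full viability were defined by media-only and DMSO-only wells.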

[8] = Quantitative High-Throughput drug screen in 47 multiple myeloma cell lines against the NCATS MIPE library collection: OCIMY1_PLB cell viability assay (AID 1918979); also: nearly all actives have a fitted effect of over 35% in size
Procedure, shortened: as §4

[9] = Quantitative High-Throughput drug screen in 47 multiple myeloma cell lines against the NCATS MIPE library collection: MM1S_ATCC cell viability assay (AID 1918980); also: nearly all actives have a fitted effect of over 45% in size
Procedure, shortened: as §4

[10] = Quantitative High-Throughput drug screen in 47 multiple myeloma cell lines against the NCATS MIPE library collection: MM1R_ATCC cell viability assay (AID 1918981); also: nearly all actives have a fitted effect of over 35% in size
Procedure, shortened: as §4

[11] = Quantitative High-Throughput drug screen in 47 multiple myeloma cell lines against the NCATS MIPE library collection: LP1_DSMZ cell viability assay (AID 1918982); also: nearly all actives have a fitted effect of over 35% in size
Procedure, shortened: as §4

[12] = Quantitative High-Throughput drug screen in 47 multiple myeloma cell lines against the NCATS MIPE library collection: KMS28PE_JCRB cell viability assay (AID 1918983); also: nearly all actives have a fitted effect of over 35% in size
Procedure, shortened: as §4

[13] = Quantitative High-Throughput drug screen in 47 multiple myeloma cell lines against the NCATS MIPE library collection: KMS34_JCRB cell viability assay (AID 1918985); also: nearly all actives have a fitted effect of over 40% in size
Procedure, shortened: as §4

[14] = Quantitative High-Throughput drug screen in 47 multiple myeloma cell lines against the NCATS MIPE library collection: KMS27_JCRB cell viability assay (AID 1918970); settings: KMS27 myeloma cells, CellTiter-Glo ATP viability, 48 h; viability (% of DMSO): at 45.8 µM (top of the series); also: nearly all actives have a fitted effect of over 30% in size
Procedure, shortened: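 Viability inhibition screen, 48 h compound exposure, luminescent ATP read-out.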

[15] = Quantitative High-Throughput drug screen in 47 multiple myeloma cell lines against the NCATS MIPE library collection: KMS12PE_JCRB cell viability assay (AID 1918972); also: nearly all actives have a fitted effect of over 30% in size
Procedure, shortened: as §1

[16] = Quantitative High-Throughput drug screen in 47 multiple myeloma cell lines against the NCATS MIPE library collection: KMS20_JCRB cell viability assay (AID 1918973); also: nearly all actives have a fitted effect of over 45% in size
Procedure, shortened: as §2

[17] = Quantitative High-Throughput drug screen in 47 multiple myeloma cell lines against the NCATS MIPE library collection: L363_DSMZ cell viability assay (AID 1918984); also: nearly all actives have a fitted effect of over 40% in size
Procedure, shortened: as §4

[18] = Quantitative High-Throughput drug screen in 47 multiple myeloma cell lines against the NCATS MIPE library collection: H1112_PLB cell viability assay (AID 1918967; also: nearly all actives have a fitted effect of over 30% in size)
Procedure, shortened: as §2

[19] = Quantitative High-Throughput drug screen in 47 multiple myeloma cell lines against the NCATS MIPE library collection: MOLP8_DSMZ cell viability assay (AID 1918977); also: nearly all actives have a fitted effect of over 45% in size
Procedure, shortened: as §4

[20] = Quantitative High-Throughput drug screen in 47 multiple myeloma cell lines against the NCATS MIPE library collection: MMM1_PLB cell viability assay (AID 1918976); also: nearly all actives have a fitted effect of over 35% in size
Procedure, shortened: as §4
Potency is read from the fitted curve at half-maximal effect.

| Compound | Potency [1] | Potency [2] | Potency [3] | Potency [4] | Potency [5] | Potency [6] | Potency [7] | Potency [8] | Potency [9] | Potency [10] | Potency [11] | Potency [12] | Potency [13] | Potency [14] | Potency [15] | Potency [16] | Potency [17] | Potency [18] | Potency [19] | Potency [20] |
| --- | --- | --- | --- | --- | --- | --- | --- | --- | --- | --- | --- | --- | --- | --- | --- | --- | --- | --- | --- | --- |
| Cc1nc(NC(=O)N2CCC[C@@H]2C(N)=O)sc1-c1ccnc(C(C)(C)C(F)(F)F)c1 | 14800 nM (active) | 6620 nM (active) | 5260 nM (active) | 10500 nM (active) | inactive | 4180 nM (active) | 148 nM (active) | 93.5 nM (active) | 3320 nM (active) | 1660 nM (active) | 1480 nM (active) | 296 nM (active) | 1870 nM (active) |  |  |  |  |  |  |  |
| CC(C)Oc1ccc(C(=O)N[C@H](CNC(=O)CN(C)C)Cc2ccc(-c3cn4cccc([C@H](C)O)c4n3)cc2)cc1Cl | 74.3 nM (active) | inactive | 132 nM (active) | 743 nM (active) |  |  |  | 2640 nM (active) | 6620 nM (active) | 590 nM (active) |  | 590 nM (active) |  | 833 nM (active) | 469 nM (active) | 235 nM (active) | 83.3 nM (active) |  |  |  |
| O=C(Nc1cc2cc[nH]c2cn1)c1ccccc1 | 8330 nM (active) | 9350 nM (active) |  | 14800 nM (active) |  | 11800 nM (active) |  |  | 14800 nM (active) | 7430 nM (active) |  | 11800 nM (active) |  | 13200 nM (active) | 8330 nM (active) | 9350 nM (active) | 6620 nM (active) | 9350 nM (active) | 3720 nM (active) |  |
| CN(CC(=O)N(Cc1ccc(C2CCCCC2)cc1)c1ccc(C(=O)O)c(O)c1)S(=O)(=O)c1c(F)c(F)c(F)c(F)c1F | 6620 nM (active) | 18700 nM (active) |  | 29600 nM (active) |  | 20900 nM (active) | 4180 nM (active) | 33200 nM (active) | 7430 nM (active) | 8330 nM (active) | 20900 nM (active) | 29600 nM (active) | 20900 nM (active) | 3320 nM (active) | 7430 nM (active) | 6620 nM (active) | 9350 nM (active) | 18700 nM (active) | 18700 nM (active) | 20900 nM (active) |
| COc1ccc(C(C)=O)c(O)c1 | inactive | inactive |  |  |  |  | inactive | inactive | 4690 nM (active) |  | inactive | inactive | inactive |  | inactive | inactive |  | inactive | inactive |  |
| C=C1C[C@@]2(O)O[C@@]3(C[C@H]2C(C)C)[C@H](C)CC[C@H]13 | inactive | inactive |  | inactive |  |  | inactive | inactive | 1480 nM (active) | inactive |  | inactive | inactive | inactive | inactive | inactive |  | inactive | inactive |  |
| CCOC(=O)[C@@H](N)Cc1ccc(-c2cc(O[C@H](c3ccc(Cl)cc3-n3ccc(C)n3)C(F)(F)F)nc(N)n2)cc1 | 23500 nM (active) | 18700 nM (active) |  | 20900 nM (active) |  | 18700 nM (active) |  | 18700 nM (active) | 2960 nM (active) | 14800 nM (active) |  | 20900 nM (active) |  | 10500 nM (active) | 10500 nM (active) |  | 10500 nM (active) | 10500 nM (active) |  | 11800 nM (active) |
| C[C@]12CCC(=O)C=C1[C@@H]1CC1[C@H]1[C@H]3[C@@H]4C[C@H]4[C@@]4(CCC(=O)O4)[C@@]3(C)CC[C@H]12 (stereo partly specified) | 20900 nM (active) | inactive |  |  |  |  |  | inactive | inactive | inactive |  | inactive |  |  | 20900 nM (active) | inactive | inactive | inactive | inactive |  |
| Cn1cnc(=N)c2[nH]cnc21 | 46.9 nM (active) | 166 nM (active) |  | 105 nM (active) |  | 132 nM (active) | 132 nM (active) | 743 nM (active) | 93.5 nM (active) | 93.5 nM (active) | 166 nM (active) | 105 nM (active) | 132 nM (active) | 59 nM (active) | 93.5 nM (active) | 52.6 nM (active) | 132 nM (active) | 235 nM (active) |  | 148 nM (active) |
| C=CCNC1=C2C[C@@H](C)C[C@H](OC)[C@@H](O)[C@@H](C)C=C(C)[C@H](OC(N)=O)[C@@H](OC)C=CC=C(C)C(=O)NC(=CC1=O)C2=O | 209 nM (active) | 332 nM (active) |  | 469 nM (active) |  | 2350 nM (active) |  | 1050 nM (active) | 2350 nM (active) | 1320 nM (active) |  | 418 nM (active) | 235 nM (active) | 105 nM (active) | 83.3 nM (active) | 1 nM (active) | 26.4 nM (active) | 14800 nM (active) |  | 5900 nM (active) |
| COc1cc(OC)c(C=CS(=O)(=O)Cc2ccc(OC)c(NCC(=O)O)c2)c(OC)c1 | 296 nM (active) | 1050 nM (active) |  | 418 nM (active) | 83.3 nM (active) | 1320 nM (active) | 2640 nM (active) | 418 nM (active) | 4180 nM (active) | 2350 nM (active) |  | 469 nM (active) | 209 nM (active) | 74.3 nM (active) | 105 nM (active) | 1180 nM (active) | 46.9 nM (active) | 418 nM (active) | 2090 nM (active) | 743 nM (active) |
